The numbers were not newly measured in PubChem BioAssay AID977611, which cites them from elsewhere.

The data set in a line: PubChem AID 977611. The note with it: PDB protein-ligand complexes, literature Kd.

The campaign covered roughly 3,900 compounds. About 3,900 (100%) were called active. No cut-off is given here; in the data, nearly all actives have Kd up to about 4200 µM. So high a share suggests a set chosen from earlier hits. The list shows a part of the results. Where a SMILES comes first, the peptide text is derived from it. Square brackets hold non-standard residues; d marks the D form. Peptide text beside a SMILES is read from it. [ ]: non-standard residue; d: D form. Orn(CH(NH2)2) = NC(N)NCCC[C@H](N)C(=O)O; Aib = CC(C)(N)C(=O)O

With `CC[C@H](C)[C@H](NC(=O)[C@H](CC(C)C)NC(=O)[C@H](CCC(=O)O)NC(=O)[C@H](CCCNC(N)N)NC(=O)[C@H](CCCCN)NC(=O)[C@@H](N)CCCCN)C(=O)N[C@@H](CCC(=O)O)C(=O)N[C@@H](CO)C(=O)N[C@@H](CCCCN)C(=O)N[C@@H](Cc1c[nH]c2ccccc12)C(=O)N[C@@H](Cc1cnc[nH]1)C(=O)N[C@@H](CCCNC(N)N)C(=O)N[C@@H](CC(C)C)C(=O)N[C@@H](CC(C)C)C(=O)N[C@@H](Cc1ccccc1)C(=O)N[C@@H](Cc1cnc[nH]1)C(=O)N[C@@H](CC(=O)O)C(=O)N[C@@H](CCCCN)C(=O)N[C@@H](CCCCN)C(=O)O` (H-KK[Orn(CH(NH2)2)]ELIESKWH[Orn(CH(NH2)2)]LLFHDKK-OH), the Kd (protein: Chlamydomonas reinhardtii caltractin (CRC-C), PDB entry 1oqp) was 0.05 µM (active).
As to H-KEEEDDDMKELENWAGSM-OH, the dissociation constant Kd (protein: Programmed cell death 6-interacting protein, PDB entry 3c3q) is 48 µM (active).
Regarding H-TWIENKLYGM-OH, the Kd (protein: Dock 1 PTB domain, PDB entry 1uef) is 3.2 µM (active).
Regarding `CC[C@H](C)[C@H](NC(=O)[C@H](CC(=O)O)NC(=O)[C@H](Cc1ccccc1)NC(=O)[C@H](Cc1c[nH]c2ccccc12)NC(=O)[C@@H](N)CC(N)=O)C(=O)N[C@H](C(=O)N[C@@H](CC(N)=O)C(=O)NC(C)(C)C(=O)N[C@@H](CC(C)C)C(=O)N[C@@H](Cc1c[nH]c2ccccc12)C(=O)N[C@@H](CCCNC(N)N)C(=O)N[C@@H](CCCNC(N)N)C(=O)O)[C@@H](C)O` (H-NWFDITN[Aib]LW[Orn(CH(NH2)2)][Orn(CH(NH2)2)]-OH), where the note is “protein: human fab 4e10, PDB entry 2fx8”, the Kd was 0.302 µM (active).
For `CC[C@H](C)[C@H](NC(=O)[C@H](CC(=O)O)NC(=O)[C@H](Cc1c[nH]c2ccccc12)NC(=O)[C@H](Cc1ccccc1)NC(=O)[C@H](CCCCN)NC(=O)[C@H](CC(C)C)NC(=O)[C@@H](NC(=O)[C@H](Cc1ccccc1)NC(=O)[C@@H](N)CC(N)=O)[C@@H](C)O)C(=O)N[C@@H](Cc1ccccc1)C(=O)N[C@@H](CCCNC(N)N)C(=O)N[C@@H](CCCCN)C(=O)O` (H-NFTLKFWDIF[Orn(CH(NH2)2)]K-OH), the Kd (protein: Chaperone surA-P1, PDB entry 2pv2) was 1.23 µM (active).
With H-QLAWFDTDL-OH, for the setting “protein: Tax-interacting protein-1 (TIP-1), PDB entry 3diw”, the Kd was 0.19 µM (active).
In the case of H-NFTLKFWDIF-OH, for the setting “protein: Chaperone surA(P2), PDB entry 2pv3”, the Kd was 5.57 µM (active).
Consider `NCc1ccccc1-n1cccn1`, for which the Kd (protein: INTEGRASE, PDB entry 4ahv) was 15000 µM (active).
For the molecule `NCc1cccc(N2CCCC2)c1`, the Kd (protein: CATIONIC TRYPSIN, PDB entry 4abh) was 71 µM (active).
As to `NCc1cccc(-n2cccc2)c1`, the Kd (protein: CATIONIC TRYPSIN, PDB entry 4abd) is 40 µM (active).
As for `NCc1cccc(-n2cccn2)c1`, the Kd (protein: CATIONIC TRYPSIN, PDB entry 4abe) was 400 µM (active).
`O[P+](O)(O)O[C@@H]1C(OCc2ccccc2)[C@H](O[P+](O)(O)O)[C@@H](O[P+](O)(O)O)C(OCc2ccccc2)[C@H]1O[P+](O)(O)O` (stereo not given in full): where the note is “protein: Inositol hexakisphosphate and diphosphoinositol-pentakisphosphate kinase 2 PPIP5K2, PDB entry 4nzo”, the Kd was 0.17 µM (active).
Turning to `C[C@H]1O[C@H](O)[C@@H](O)[C@@H](O)[C@@H]1O`, the Kd (protein: Pyocin L1, PDB entry 4led) is 5000 µM (active).
On to `C[C@@H]1O[C@@H](O)[C@H](O)[C@H](O)[C@H]1O`, for which, for the setting “protein: Putative rhamnosidase, PDB entry 3w5n”, the Kd was 135 µM (active).
Turning to `O=S(=O)(Nc1nc2ccc(Cl)cc2s1)c1cc2ccccc2s1`, the Kd (protein: 3-phosphoinositide-dependent protein kinase 1 PDK1, PDB entry 4rqv) was 9 µM (active).
Consider H-DEEGGGEEDQDFDLSQLH-OH, for which the Kd (protein: p120 catenin isoform 4A delta 1 (deletion, residues 613-643), PDB entry 3l6x) is 40 µM (active).
As for H-SFGDGFADF-OH, the Kd (protein: AP-2 complex subunit ?-2, PDB entry 2iv9) is 46 µM (active).
In the case of H-DLLDSLGF-OH, where the note is “protein: Chemotaxis protein cheY, PDB entry 2pmc”, the dissociation constant Kd was 64.7 µM (active).
For the molecule `CC(C)C[C@H](NC(=O)[C@@H](N)CC(=O)O)C(=O)N[C@@H](Cc1ccccc1)C(=O)O` (H-Asp-Leu-Phe-OH), the Kd (protein: DNA polymerase III subunit beta, PDB entry 4k3m) is 281 µM (active).
On to H-SGFSF-OH, for which, where the note is “protein: Ras GTPase-activating protein-binding protein 1, PDB entry 4fcm”, the Kd was 115 µM (active).
